# Measured values published in PubChem BioAssay (NCATS).
# This is one part of the list. A call without a number means that no potency is given here. Records with an inconclusive call do not appear. Active and inactive are the calls of the source. Calls follow the shape of the full dose curve.
# System: Hepatitis C virus NS3/4A protease
# Experiment: Selectivity profile for inhibitors of NSP2Pro chikungunya virus (CHIKV): NS34A-HCV Counterscreen (AID 1964106); also: nearly all actives have a fitted effect of over 55% in size
# Conditions: HCV NS3/4A protease biochemical counterscreen; series mostly up to 50.9 µM
# Description: PI: Natalia J. Martinez Ph.D.
# National Center for Advancing Translational Sciences (NCATS),
# National Institute of Health (NIH), Rockville, Maryland
# Chikungunya virus (CHIKV) is a mosquito-borne RNA virus that has emerged as one of the most important global arboviral threats in the last decade. Although the first CHIKV vaccine has recently been FDA approved for use in healthy adults at increased risk, to date, there are no available antiviral drugs for CHIKV infection. CHIKV nsP2 protease plays a crucial role in the processing of the viral polypeptide precursor to release enzymes required for viral replication, thus making it a promising drug target for antiviral discovery. Here, we established a high-throughput pipeline to identify small molecule inhibitors of nsP2 proteolytic activity. The pipeline is composed of a suite of 1,536-well in vitro assays to support quantitative high-throughput (qHTS) screening campaigns. Specifically, we developed a fluorescence resonance energy transfer (FRET)-based assay using a fluorogenic peptide substrate encompassing an endogenous cleavage site and purified recombinant protease domain (nsP2pro). Using this assay, we interrogated ~37,000 small molecules, including those in drug repurposing libraries as well as chemically diverse and medicinal chemistry-friendly compounds. Hits were selected for follow-up validation against full-length nsP2 and an additional peptide. FRET-based 1,536-well assays for papain, hepatitis C virus NS3-4A, and human furin proteases were implemented to characterize compound selectivity. […] Novel compounds were identified to be potential nsP2 inhibitors and molecular docking analyses were performed to explain the binding mode of selected hits. In vitro antiviral activity was evaluated against a subset of compounds using a high-throughput CHIKV infection assay. To our knowledge, the pipeline presented here is unprecedented for CHIKV antiviral discovery research.
# PROTOCOL TABLE (as described by Inglese J, Shamu CE and Guy RK. 2007)
# SEQUENCE No. (e.g., 1, 2, 3, etc.); […] (e.g., Cells, Incubation, Reagent, etc.); VALUE; DESCRIPTION.
# 1; Enzyme; 2 uL; 1,536-well solid-bottom, black plate (Greiner Bio One).
# 2; Compounds; 20 nL; Echo 655 acoustic dispenser (Beckman Coulter).
# 3; Incubation; 15 min; room temperature in the dark.
# 4: Reagent; 2 uL; Ac-DE-[Lys(5-TAMRA)]-EE-[Abu-psi(COO)Ala]-S-[Lys(ECLIPSE-7)]-amide.
# 5; Detection; Fluorescence; time 0, ViewLux microplate reader (PerkinElmer) 525 nm excitation, 598/25 nm emission
# 6; Incubation; 15 min; room temperature
# 7; Detection; Fluorescence; time 15; ViewLux microplate reader (PerkinElmer), 525 nm excitation, 598/25 nm emission.
# NOTES (numbers refer to sequence numbers above).
# 1. Two microliter of NS3-4A HCV enzyme solution (5 nM final concentration) in assay buffer (20 mM Tris-HCl pH 8.0, 150 mM NaCl, with 0.01% Tween 20) were dispensed into a 1,536-well solid-bottom black plate (Greiner Bio One) using the Kalypsys Pintool Station.
# 2. Twenty nanoliter of compounds, positive control Aprotinin (50 uM final concentration), or neutral control DMSO were transferred to the assay plates. Compounds in counter-screen assays were tested at 11 concentrations, 1:3 dilution points from 25 uM to 0.42 nM.
# 3. The assay plates were incubated in the dark for 15 min.
# 4. After incubation, 2 uL of 0.625 uM substrate (Ac-DE-[Lys(5-TAMRA)]-EE-[Abu-psi(COO)Ala]-S-[Lys(ECLIPSE-7)]-amide) in assay buffer (for NS3-4A assay) was added using the Kalypsys Pintool Station.
# 5-7. Plates were immediately read at time 0 then covered with stainless steel gasket lids and incubated for 15 min at room temperature in the dark. Fluorescence intensity in the assay plates were again read after incubation using the ViewLux imager equipped with Tamara fluorescence optics. The change in fluorescence intensity over the 15-min reaction period was normalized against DMSO and inhibitor controls as described below.
# […]
# Potency is read from the fitted curve at half-maximal effect.
row,Compound,Potency
1,CCOc1ccc(NC(=O)c2c(NC(=O)Cc3ccccc3)sc3c2CCCCC3)cc1,inactive
2,Cc1c(S(=O)(=O)O)oc2c1C(=O)C(=O)c1c-2ccc2c1CCCC2(C)C,inactive
3,CCOc1ccc(NC(=O)c2c(NC(=O)Cc3ccccc3)sc3c2CCC(C)C3)cc1 (stereo unspecified),inactive
4,N#CSc1cc(SC#N)c(N)nc1N,inactive
5,O=C(O)c1cccc(-n2[nH]c(-c3ccccc3)cc2=O)c1,inactive
6,CC1=C(/C=C/C(C)=C/C=C/C(C)=C/C=C/C=C(C)/C=C/C=C(C)/C=C/C2=C(C)CCCC2(C)C)C(C)(C)CCC1,inactive
7,CO[C@]1(NC(=O)CSC(F)F)C(=O)N2C(C(=O)O)=C(CSc3nnnn3CCO)CO[C@H]21,inactive
8,C[C@@H]1O[C@@H](O[C@@H]2[C@@H](O)[C@H](OCCc3ccc(O)c(O)c3)O[C@H](CO[C@@H]3O[C@H](CO)[C@@H](O)[C@H](O)[C@H]3O)[C@H]2OC(=O)/C=C/c2ccc(O)c(O)c2)[C@H](O)[C@H](O)[C@H]1O,inactive
9,C=CC(=O)c1ccc2ccccc2c1,inactive
10,Cn1nnnc1Sc1ncnc2n[nH]c(-c3cccc(S(C)(=O)=O)c3)c12,316 µM (active)
11,CCOc1ccc(N(Cc2ccccc2)C(=O)c2nc(S(C)(=O)=O)ncc2Cl)cc1,inactive
12,C[C@@H]1C[C@@H](O)[C@@]23CO[C@]2(CO)C[C@@H](O)CC3[C@@]12CC(c1ccoc1)OC2=O (stereo partly specified),11.3 µM (active)
13,CCC(C)C(=O)OC1C(C)C2(O)C(C=C(CO)CC3(O)C(=O)C(C)=CC32)C2C(C)(C)C12OC(=O)C(C)C (stereo unspecified),inactive
14,C=Cc1c(C)c2cc3nc(cc4[nH]c(cc5nc(cc1[nH]2)C(C)=C5CCC(=O)O)c(CCC(=O)OC)c4C)[C@@]1(C)C3=CC=C(C(=O)OC)[C@H]1C(=O)OC,inactive
15,CC(=O)N[C@@H](C(=O)O[C@H]1CCC(C)(C)[C@@H]2CCC3=C(COC3=O)[C@@]12C)C(C)C,inactive
16,COC([CH2][Hg])CNC(=O)c1ccccc1OCC(=O)O (stereo unspecified),1.63 µM (active)
